Test results: PubChem BioAssay (NCATS)
Results filed as inconclusive are left out. A number with no mark means an inactive call. Calls of active or inactive are those of the source. Calls follow the shape of the dose curve; as a rule, active = well fitted inhibition curve with a large enough effect; inconclusive = small, poorly fitted or top-dose-only effect; inactive = no such curve, though single readings can be large or run the other way.

Assay: HTS Assay for Allosteric Antagonists of the Human D2 Dopamine Receptor: Hit Validation in HTRF (AID 624455);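 also: stable D1 dopamine receptor cell line scored for blocking the D1 response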
Conditions: Cells stably expressing D1 dopamine receptor, inhibition mode; series mostly up to 46.1 µM; activity, negative = inhibition: at the top concentration
Method in brief: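 Inhibition of the D1-mediated response was measured by HTRF. Cells used were a line stably expressing the D1 dopamine receptor.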
% is scaled to controls: 0 for no effect and ±100 for the full control effect; potency is read from the fitted curve at half-maximal effect.

Row | Compound | activity, negative = inhibition [%] | Potency
1 | COc1ccc2c(c1)c(CC(=O)O)c(C)n2C(=O)c1ccc(Cl)cc1 | 2.29 | 
2 | COc1ccccc1N1CCN(CC(O)COc2cccc3ccccc23)CC1 (configuration not stated) | 3.79 | 
3 | O=c1[nH]cc(F)c(=O)[nH]1 | 1.75 | 
4 | COc1cc2nc(N3CCN(C(=O)c4ccco4)CC3)nc(N)c2cc1OC | -1.64 | 
5 | NC(=O)NO | -4.32 | 
6 | NC12CC3CC(CC(C3)C1)C2 | -8.52 | 
7 | O=C1Cc2cc(CCN3CCN(c4nsc5ccccc45)CC3)c(Cl)cc2N1 | 7.3 | 
8 | COc1cc2nc(N3CCN(C(=O)C4COc5ccccc5O4)CC3)nc(N)c2cc1OC (configuration not stated) | -1.16 | 
9 | O=C(C1CCCCC1)N1CC(=O)N2CCc3ccccc3C2C1 (configuration not stated) | 8.22 | 
10 | CC(C)NCC(O)COc1ccc(CCOCC2CC2)cc1 (configuration not stated) | -15.7 | 
11 | Clc1ccccc1C(c1ccccc1)(c1ccccc1)n1ccnc1 | 2.71 | 
12 | CC12CC3CC(C)(C1)CC(N)(C3)C2 | 12.9 | 
13 | NCCc1cnc[nH]1 | -5.65 | 
14 | COC(=O)Nc1nc2ccc(C(=O)c3cccs3)cc2[nH]1 | -0.967 | 
15 | COc1ccccc1OCCNCC(O)COc1cccc2[nH]c3ccccc3c12 (configuration not stated) | -14.7 | 
16 | Cc1cn([C@H]2C[C@H](N=[N+]=[N-])[C@@H](CO)O2)c(=O)[nH]c1=O | -5.68 | 

Row | Compound | activity, negative = inhibition [%] | Potency
17 | Nc1nc2c(ncn2COC(CO)CO)c(=O)[nH]1 | 4.48 | 
18 | CCOC(=O)Nc1ccc(NCc2ccc(F)cc2)nc1N | 5.79 | 
19 | CN(C)C(=O)C(CCN1CCC(O)(c2ccc(Cl)cc2)CC1)(c1ccccc1)c1ccccc1 | 6.77 | 
20 | O=C(c1ccc(F)cc1)C1CCN(CCn2c(=O)[nH]c3ccccc3c2=O)CC1 | 31.6 | 
21 | NC(CO)C(=O)NNCc1ccc(O)c(O)c1O (configuration not stated) | -5.59 | 
22 | Cc1cnc(C(=O)NCCc2ccc(S(=O)(=O)NC(=O)NC3CCCCC3)cc2)cn1 | -6.6 | 
23 | CN(C)CCCN1c2ccccc2CCc2ccc(Cl)cc21 | 10.1 | 
24 | CC(CCc1ccc(O)cc1)NCCc1ccc(O)c(O)c1 (configuration not stated) |  | 3.26 µM (active)
25 | O=C1N(c2ccccc2)c2ccccc2C1(Cc1ccncc1)Cc1ccncc1 | -2.43 | 
26 | Cc1cc(C(C)(C)C)c(O)c(C)c1CC1=NCCN1 | -10.8 | 
27 | COc1cc2nc(N(C)CCCNC(=O)C3CCCO3)nc(N)c2cc1OC (configuration not stated) | 5.94 | 
28 | CCCCc1oc2ccccc2c1C(=O)c1cc(I)c(OCCN(CC)CC)c(I)c1 | -7.42 | 
29 | CN1CCC(=C2c3ccccc3C=Cc3ccccc32)CC1 | 4.6 | 
30 | Clc1ccc2nsnc2c1NC1=NCCN1 | -2.3 | 
31 | COc1ccccc1OCC(O)CN1CCN(CC(=O)Nc2c(C)cccc2C)CC1 (configuration not stated) | -4.21 | 
32 | CC1COc2c(N3CCN(C)CC3)c(F)cc3c(=O)c(C(=O)O)cn1c23 (configuration not stated) | -4.43 | 
